Assay in all cases: NCI-60 one-dose screen, 48 h (100 = growth as untreated, 0 = no growth, -100 = all killed)
Holding throughout (details): 10 µM unless noted

The subject of experiment [1] is NCI-H23 lung.
The subject of experiment [2] is NCI-H226 lung.
For experiment [3], the system named is NCI-H322M lung.
The subject of experiment [4] is HOP-62 NSCLC.
The test system of experiment [5] is NCI-H460 lung.
The subject of experiment [6] is HOP-92 NSCLC.
The subject of experiment [7] is NCI-H522 lung.
Experiment [8] has as its system A549/ATCC NSCLC.
In experiment [9] the test system is 786-0 renal.
The test system of experiment [10] is COLO 205 colon.
In experiment [11] the test system is DU-145 prostate.
Experiment [12] concerns K-562 leukemia.
Experiment [13] concerns MALME-3M melanoma.
Experiment [14] relates to MDA-MB-231 breast.
For experiment [15], the system named is RXF 393 renal.
For experiment [16], the system named is SF-268 CNS.
Experiment [17] has as its system SF-295 CNS.
Experiment [18] relates to SF-539 CNS.
Experiment [19] has as its system UACC-257 melanoma.
In experiment [20] the test system is M14 melanoma.

This is part of a sample that, as a whole, favours compounds with a hit. Of some 83,000 tested, about 20% had one in any assay.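 Single-dose data. Exposure time 48 hours. Values below 10 considered active.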 Unmarked numbers belong to inactive results. Activity calls are given as the source filed them.

For `Nc1c(C(=O)Nc2ccccc2)sc2nc3c(cc12)CN(C(=O)OCc1ccccc1)CC3`, the growth is 62.6% in [1]; 82.7% in experiment [2]; 70% in [3]; 44.4% in [4]; 34% in experiment [5]; 52.4% in experiment [6]. Further, the growth in [7] was 35.6%; in [8], 50.2%; in [9], 50%; in experiment [10], 55.3%; in experiment [11], 59.4%; in [12], 21.5%. In addition, the growth in experiment [13] was 52.3%; in [14], 68.4%; in experiment [15], 68.2%; in experiment [16] it was 62.2%; in [17] it was 40.7%; in experiment [18], 44.9%. In addition, the results for the growth in experiment [19] and in experiment [20] were 59.6% and 26.5%, respectively.

As to `N#CCNc1ccc(C(=O)O)cc1`, the growth in experiment [1] was 101%; in [2] it was 95.3%; in experiment [3], 114%; in experiment [4], 98.3%; in experiment [5], 103%; in experiment [6], 94%. Further, the growth is 90.4% in experiment [7]; 87% in experiment [8]; 104% in experiment [9]; 110% in [10]; 113% in [11]; 97.4% in experiment [12]. Besides, the growth in [13] is 105%; in experiment [14], 104%; in experiment [15] it was 101%; in experiment [16], 105%; in experiment [17] it was 104%; in experiment [18], 110%. Moreover, the growth in experiment [19] was 98.4%; in experiment [20] it was 110%.

In the case of `Cc1c(Cl)cccc1NC(=O)c1sc2nc3c(cc2c1N)COCC3`, the growth is 36.4% in [1]; 76.1% in experiment [2]; 60.6% in [3]; 24.5% in experiment [4]; 15.6% in experiment [5]; 36.3% in experiment [6]. In addition, the growth is 17.3% in experiment [7]; 45.9% in [8]; 25.9% in [9]; 24.1% in experiment [10]; 33% in experiment [11]; 13% in experiment [12]. For the same compound, the growth in [13] was 59.4%; in experiment [14], 49%; in experiment [15], 13.1%; in experiment [16], 47.4%; in experiment [17] it was 12.9%; in experiment [18], 11.4%. Besides, the figures for the growth in experiment [19] and in [20] were 47.3% and 10.8%, respectively.

Regarding `COc1ccc(-c2cn(-c3ccc(Cl)cc3)c(=S)[nH]2)cc1OC`, the growth in experiment [1] is 89.6%; in experiment [2], 63.2%; in experiment [3], 57.4%; in experiment [4], 38.4%; in [5], 37.9%; in [6] it was 81.8%. Further, the growth in experiment [7] is 49.4%; in experiment [8], 72%; in experiment [9], 1.85% (active); in [10] it was 44.2%; in experiment [11] it was 78.5%; in experiment [12] it was 75.9%. Also, the growth is 90.2% in experiment [13]; 53% in [14]; 11% in [15]; 96.1% in [16]; 68.6% in experiment [17]; 85.6% in experiment [18]. The growth in [19] was 65.8%; in experiment [20], 4.41% (active).

Consider `CN1CCN(S(=O)(=O)O[C@@H]2C(=O)N(c3cc4c5ccccc5ccc4c4ccccc34)[C@H]2c2ccc(F)cn2)CC1`, for which the growth is 90.6% in experiment [1]; 91.2% in experiment [2]; 87.4% in experiment [3]; 86.6% in experiment [4]; 98% in experiment [5]; 65.3% in experiment [6]. The growth in experiment [7] was 70.3%; in [8], 83.4%; in experiment [9], 79.8%; in experiment [10], 96.7%; in [11], 94.4%; in [12] it was 74.7%. Further, the growth in [13] is 115%; in experiment [14], 38.8%; in [15] it was 77.6%; in [16] it was 79.7%; in experiment [17] it was 96.5%; in experiment [18] it was 104%. For the same compound, the growth is 88.1% in [19] and 90.9% in experiment [20].

Regarding `N#Cc1c(NC(=O)c2cccs2)[n+]([O-])c2cc(C(F)(F)F)ccc2[n+]1[O-]`, the growth in experiment [1] is 95.2%; in experiment [2], 97.1%; in experiment [3], 93.7%; in [4], 112%; in experiment [5] it was 109%; in experiment [6], 33.2%. Besides, the growth in experiment [7] is 77.4%; in experiment [8] it was 96.1%; in experiment [9] it was 114%; in experiment [10], 109%; in experiment [11], 114%; in experiment [12] it was 87.7%. Further, the growth in [13] is 132%; in [14], 96.8%; in [15] it was 109%; in experiment [16] it was 105%; in experiment [17] it was 97.9%; in experiment [18] it was 101%. Also, the growth in experiment [19] was 91.4%; in experiment [20], 116%.

In the case of `C=C(C)[C@@H]1CC[C@]2(C(=O)O)CC[C@]3(C)[C@H](CC[C@@H]4[C@@]5(C)C[C@@H](CC#Cc6ccccc6)C(=O)C(C)(C)[C@@H]5CC[C@]43C)[C@@H]12`, the growth was 25.2% in [1]; 28.5% in [2]; 31.9% in experiment [3]; 32.5% in [4]; 24.1% in [5]; 48.2% in experiment [6]. The growth in experiment [7] is 11.6%; in [8], 25.3%; in [9], 35.3%; in experiment [10], 20.8%; in [11], 37.3%; in [12], 16.9%. Moreover, the growth in experiment [13] is 38.1%; in [14] it was 55.3%; in experiment [15], 71.5%; in [16], 50%; in [17], 34.8%; in experiment [18] it was 49.1%. For the same compound, the growth in experiment [19] was 60.5%; in [20] it was 36.5%.
